Pf Dd2 inh = Plasmodium falciparum Dd2 growth inhibition; P. falciparum Dd2 growth, SYBR Green, 72 h; Potency, µM (highest dose often 28.9 µM), for inactives: at the top dose activity, negative = inhibition, usual class: inhibitors; hit rate 4.3% among 120,000; AID 1347417; active means well fitted inhibition curve with a large enough effect;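 further: plate controls were DMSO vehicle for no effect and reference drug for full effect; nearly all actives have a fitted effect of over 65% in size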
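Infected erythrocytes (Dd2, 0.3% parasitemia, 2.5% hematocrit final) are added to compound in RPMI-1640/Albumax II medium, grown 72 h at 37C in low oxygen, then lysed with saponin/Triton-X containing SYBR Green and read by fluorescence.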
Active calls of the source: *; [ ] = remark or other dose. This is one part of a sample in which hits are shown more often than they occur. Potency means the concentration at half of the fitted maximal effect.

Cc1ccc(Cl)cc1Nc1nn2c(=O)c3ccc(C(=O)Nc4ccc(F)cc4)cc3nc2s1 was read as Pf Dd2 inh -5%.
Screening COCC(=O)N1CCc2nc(C(C)C)nc(-c3ccc(OC)cc3)c2CC1 returned Pf Dd2 inh -11%.
For CS(=O)(=O)N(C1CC1)C1CCOC2(CCN(C(=O)c3ccc(F)cc3)CC2)C1 (stereo not given) the results were Pf Dd2 inh inactive.
For COc1ccc(Br)c2c1-c1nc(NC(=O)c3ccccc3F)sc1C2 the results were Pf Dd2 inh 47%.
CC(=O)N1CCC(n2nccc2NC(=O)Nc2ccccc2C)CC1 was read as Pf Dd2 inh -5%.
Screening CC(C)=CCn1c(-c2ccccc2Cl)cn2cc(C(=O)NCC(C)O)nc2c1=O (stereo not given) returned Pf Dd2 inh 10µM*.
Screening CCOc1ccc(Cl)cc1CN(C)C(=O)C1CC(=O)N(CC)C1 (stereo not given) returned Pf Dd2 inh -9%.
CC(C)c1ccc(C2=CC(c3cccc(Cl)c3)n3ncnc3N2)cc1 (stereo not given) was read as Pf Dd2 inh 16%.
Screening O=C(Cn1nnnc1CN1CCCC1)N1CCN(C2CCc3ccccc3C2)CC1 (stereo not given) returned Pf Dd2 inh -11%.
CC(C)(C)CC(=O)N1CCn2c(nnc2[C@@H]2C[C@@H](O)CN2Cc2ccccc2)C1 was read as Pf Dd2 inh inactive.
COc1ccc(Cl)cc1C(=O)NC1CCN(c2cc(-c3ccc(F)cc3)[nH]n2)C1 (stereo not given) was read as Pf Dd2 inh -12%.
`CCCCN(CC)C(=O)C1CCC(CNS(=O)(=O)c2cccc3nsnc23)CC1` (stereo not given) gave Pf Dd2 inh 2.8µM*.
For CCCCOc1ccc(C2c3c(-c4ccccc4O)n[nH]c3C(=O)N2Cc2ccncc2)cc1OC (stereo not given) the results were Pf Dd2 inh 7.1µM*.
`CC(C)c1ccc(CN2CC(CN[S+](=O)([O-])c3ccccc3)C3(C2)CN(c2ccccc2)C3)cc1` (stereo not given) gave Pf Dd2 inh inactive.
Cc1ccc(NC(=O)Cn2c(=O)oc3cc(S(=O)(=O)N4CCCCC4)ccc32)c(C)c1 was read as Pf Dd2 inh -4%.
Screening CCN(CCNC(=O)c1cc2c(s1)CN(C1CC1)C2)c1cccc(C)c1 returned Pf Dd2 inh -27%.
`Cc1ccc(C(=O)N2CCCC3(CCNCC3)CC2)cc1Cl` gave Pf Dd2 inh -14%.
Cc1ccc(NC(=O)N2C[C@@H](F)C[C@H]2C(=O)N2CCc3ccccc3C2)cc1C was read as Pf Dd2 inh -20%.
COc1ccc(-c2[nH]nc3ncc(C(=O)N(C)c4cccnc4)nc23)c(C)c1 was read as Pf Dd2 inh inactive.
CCN1C(=O)c2ccccc2Sc2ccc(NC(=O)N3CCN(c4cc(C)ccc4C)CC3)cc21 was read as Pf Dd2 inh -12%.
`COc1ccccc1NC(=O)C1=C(C)Nc2c(C(=O)Nc3ccc(C)cc3)cnn2C1c1cccc(OC)c1OC` (stereo not given) gave Pf Dd2 inh 13%.
`O=C(CSC1=Nc2ccccc2C2=NC(CCC(=O)NC3CCCCC3)C(=O)N12)Nc1cccc(C(F)(F)F)c1` (stereo not given) gave Pf Dd2 inh 10µM*.
For CCN(CC)C(=O)N1C[C@@H](Oc2cccnc2)C[C@H]1C(=O)N1CCOCC1 the results were Pf Dd2 inh -25%.
For Cc1cccc(Cn2c(=O)n(CC3CCC(C(=O)NC(C)C)CC3)c(=O)c3sccc32)c1 (stereo not given) the results were Pf Dd2 inh -5%.
Screening COc1ccc(C(=O)Nc2ccc(-c3nnc4n3CCCC4)cc2)cn1 returned Pf Dd2 inh 7.1µM*.
`CCn1cc(S(=O)(=O)N2CCCC(c3nnnn3-c3ccccc3)C2)cn1` (stereo not given) gave Pf Dd2 inh 5%.
Screening O=C1CCN(Cc2cccnc2)CCCC(C(=O)NC2CCN(Cc3ccccc3)CC2)CCN1 (stereo not given) returned Pf Dd2 inh 15%.
CCN(CC)Cc1cnc2c(C(=O)N(C)CCc3ccccn3)cnn2c1 was read as Pf Dd2 inh -7%.
CN(CCC(N)=O)C(=O)C1CCCN1S(=O)(=O)c1ccc(F)cc1 (stereo not given) was read as Pf Dd2 inh 23%.
For c1cc2nc(C3CCN(C4CCCCC4)C3)[nH]c2cn1 (stereo not given) the results were Pf Dd2 inh 31%[44.1 µM].
For Cc1ccc(CN2CC[C@H](c3nnc(Cc4ccccc4)o3)C2)cc1 the results were Pf Dd2 inh -6%[44.1 µM].
OCc1cccc(-c2ccc3ncc(Nc4cccc(C(F)(F)F)c4)n3n2)c1 was read as Pf Dd2 inh -20%[44.1 µM].
`CN(C)Cc1nnc(C2CCN(C(=O)CCNS(C)(=O)=O)CC2)n1C` gave Pf Dd2 inh 20%.
Cc1nnc(NC(=O)C[C@H]2NC(=O)c3ccccc3NC2=O)s1 was read as Pf Dd2 inh -22%.
For COc1ccc(OC)c(NC(=O)Cn2nc3c(cc2=O)CCCCC3)c1 the results were Pf Dd2 inh -21%.
CC1=C[C@@H](CNC(=O)C2CCCCC2)[C@H](C(C)C)C[C@H]1Cc1nc2ccccc2n1C was read as Pf Dd2 inh 10µM*.
Screening Cc1ccccc1CNC(=O)c1ccc(-n2c(C)cc3c2CCCC3)cc1 returned Pf Dd2 inh 10µM*.
For O=C(NCC1(COc2cnccn2)C[C@@H](O)[C@@H](O)C1)C1CC1 (stereo not given in full) the results were Pf Dd2 inh 9%[44.1 µM].
